The source of these data is the supplement of paper PMC9262897, “Low-cost anti-mycobacterial drug discovery using engineered E. coli” (Nature Communications, 2022).

Counter-ions that a name gives are not always drawn. ± gives the standard deviation of the averaged measurements.

Holding throughout (test): growth (OD600 after 10 h); higher = more growth (less inhibition)
For experiment [1], the system named is E. coli TESEC Alr+ wild-type control. To be noted: compound 0.1 mM; raw OD600 reference: median of DMSO wells 0.241, cell-free background 0.041. As for the experimental part: (§1)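 TESEC Mtb Alr E. coli, or the Alr+ wild-type control, in 384-well plates with Prestwick library compounds at 0.1 mM and 1% DMSO, across arabinose induction levels of 1E3 to 1E7 nM. Growth is read as OD600 after 10 h at 37 °C in triplicate biological replicates.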

Experiment [2] deals with E. coli TESEC Mtb Alr. To be noted: compound 0.1 mM. As for the experimental part:
as §1

Experiment [3] has as its system E. coli TESEC Mtb Asd. To be noted: compound 0.1 mM. The method, then: (§2)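 TESEC E. coli strains in which the native enzyme is deleted and replaced by arabinose-inducible Mtb Asd, DapB, CysH or TrpD, each grown in its selective medium. Strains were screened against the Prestwick library at 0.1 mM and 1% DMSO in 384-well format at low and high arabinose induction. Growth is read as OD600 after 10 h in triplicate.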

Experiment [4] concerns E. coli TESEC Mtb Alr. To be noted: compound 0.1 mM. As for the experimental part:
(§3)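 TESEC Mtb Alr E. coli (ΔaraC ΔtolC ΔentC Δalr ΔdadX, arabinose-inducible Mtb Alr) or the Alr+ wild-type control strain, grown in defined M9-fructose medium without D-alanine in 96-well plates with Prestwick library compounds at 0.1 mM and 1% DMSO. Low Alr induction is 0.1 µM arabinose and high induction is 10 mM arabinose.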
This is another data set of the same source.

Experiment [5] concerns E. coli TESEC Mtb DapB. To be noted: compound 0.1 mM. As for the experimental part:
as §2

Experiment [6] relates to E. coli TESEC Alr+ wild-type control. To be noted: compound 0.1 mM; raw OD600 reference: median of DMSO wells 0.49, cell-free background 0.052. The method, then:
as §3

The mark [7] stands for this setting: arabinose 1000 nM, raw OD600 reference: median of DMSO wells 0.294, cell-free background 0.041.
[8] abbreviates: arabinose 10000 nM, raw OD600 reference: median of DMSO wells 0.264, cell-free background 0.041.
The mark [9] stands for this setting: arabinose 100000 nM, raw OD600 reference: median of DMSO wells 0.201, cell-free background 0.041.
[10] abbreviates: arabinose 1000000 nM, raw OD600 reference: median of DMSO wells 0.193, cell-free background 0.041.
Where [11] appears, read: arabinose 10000000 nM, raw OD600 reference: median of DMSO wells 0.146, cell-free background 0.041.
Where [12] appears, read: arabinose induction (level): High, raw OD600 reference: median of DMSO wells 0.331, cell-free background 0.041.
The mark [13] stands for this setting: arabinose induction (level): Low, raw OD600 reference: median of DMSO wells 0.417, cell-free background 0.041.
[14] abbreviates: arabinose 100 nM, raw OD600 reference: median of DMSO wells 0.413, cell-free background 0.052.
Setting [15] is: arabinose 10000000 nM, raw OD600 reference: median of DMSO wells […], cell-free background 0.052.
[16] abbreviates: arabinose induction (level): High, raw OD600 reference: median of DMSO wells […], cell-free background 0.041.
The mark [17] stands for this setting: arabinose induction (level): Low, raw OD600 reference: median of DMSO wells 0.227, cell-free background 0.041.

Consider `CN(C)[C@@H]1C(=O)C(C(N)=O)=C(O)[C@@]2(O)C(=O)C3=C(O)c4c(O)cccc4[C@@](C)(O)[C@H]3[C@H](O)[C@@H]12` [Oxytetracycline dihydrate], for which the growth was 0.0451 ± 0.0028 in experiment [1]; 0.0424 ± 0.00089 in experiment [2] (setting [7]); 0.0418 ± 0.00081 in experiment [2] (setting [8]); 0.044 ± 0.0021 in experiment [2] (setting [9]); 0.0421 ± 0.0003 in experiment [2] (setting [10]); 0.04303 ± 0.00012 in experiment [2] (setting [11]). The growth in experiment [3] (setting [12]) worked out at 0.0563 ± 0.0015; in experiment [3] (setting [13]), 0.0587 ± 0.0032; in experiment [4] (setting [14]), 0.0627 ± 0.0022; in experiment [4] (setting [15]), 0.0555 ± 0.003.

For `CO[C@]12C[C@@H](COC(=O)c3cncc(Br)c3)CN(C)[C@@H]1Cc1cn(C)c3cccc2c13` [Nicergoline], the growth in experiment [1] amounted to 0.174 ± 0.0043; in experiment [3] (setting [12]), 0.221 ± 0.021; in experiment [3] (setting [13]), 0.279 ± 0.056; in experiment [5] (setting [16]), 0.227 ± 0.014; in experiment [5] (setting [17]), 0.277 ± 0.028; in experiment [4] (setting [14]), 0.416 ± 0.005. In experiment [4] (setting [15]), this molecule showed a growth of 0.268 ± 0.015.

Take `CC(NC(C)(C)C)C(=O)c1cccc(Cl)c1` (stereo unspecified) [Bupropion hydrochloride]: the growth in experiment [1] was determined as 0.226 ± 0.0027; in experiment [3] (setting [12]), 0.356 ± 0.055; in experiment [3] (setting [13]), 0.41 ± 0.03; in experiment [6] it was 0.46 ± 0.026; in experiment [4] (setting [14]) it was 0.404 ± 0.012; in experiment [4] (setting [15]), 0.365 ± 0.0095.

On to `C[C@@H]1O[C@@H](O[C@@H]2C=C3CC[C@@H]4[C@H](CC[C@]5(C)[C@@H](c6ccc(=O)oc6)CC[C@]45O)[C@@]3(C)CC2)[C@H](O)[C@H](O)[C@H]1O` [Proscillaridin A], for which the growth amounted to 0.182 ± 0.0085 in experiment [1]; 0.247 ± 0.0077 in experiment [2] (setting [7]); 0.256 ± 0.016 in experiment [2] (setting [8]); 0.13 ± 0.0072 in experiment [2] (setting [9]); 0.108 ± 0.0053 in experiment [2] (setting [10]); 0.134 ± 0.0043 in experiment [2] (setting [11]). Also, the growth in experiment [3] (setting [12]) came to 0.117 ± 0.0017; in experiment [3] (setting [13]), 0.234 ± 0.021; in experiment [4] (setting [14]) it was 0.405 ± 0.009; in experiment [4] (setting [15]), 0.267 ± 0.0065.

Regarding `c1ccc2c(c1)OCC(C1=NCCN1)O2` (stereo unspecified) [Idazoxan hydrochloride], the growth came out at 0.23 ± 0.013 in experiment [1]; 0.373 ± 0.039 in experiment [3] (setting [12]); 0.379 ± 0.019 in experiment [3] (setting [13]); 0.401 ± 0.014 in experiment [4] (setting [14]); 0.315 ± 0.0098 in experiment [4] (setting [15]).

Turning to `O[C@@H]1CCCC[C@H]1N1CCC(c2ccccc2)CC1` [L(-)-vesamicol hydrochloride], the growth was 0.216 ± 0.0031 in experiment [1]; 0.294 ± 0.048 in experiment [3] (setting [12]); 0.381 ± 0.016 in experiment [3] (setting [13]); 0.414 ± 0.012 in experiment [4] (setting [14]); 0.358 ± 0.0053 in experiment [4] (setting [15]).

For the molecule `CC(=O)O[C@H]1C[C@H](O[C@H]2[C@@H](O)C[C@H](O[C@H]3[C@@H](O)C[C@H](O[C@H]4CC[C@@]5(C)[C@H](CC[C@@H]6[C@@H]5C[C@@H](O)[C@]5(C)[C@@H](C7=CC(=O)OC7)CC[C@]65O)C4)O[C@@H]3C)O[C@@H]2C)O[C@H](C)[C@H]1O[C@@H]1O[C@H](CO)[C@@H](O)[C@H](O)[C@H]1O` [Lanatoside C], the growth in experiment [1] was found to be 0.198 ± 0.0032; in experiment [3] (setting [12]), 0.339 ± 0.04; in experiment [3] (setting [13]) it was 0.417 ± 0.057; in experiment [4] (setting [14]), 0.4014 ± 0.0037; in experiment [4] (setting [15]) it was 0.354 ± 0.0094.

As to `CN1C[C@H](C(=O)N[C@]2(C)O[C@@]3(O)[C@@H]4CCCN4C(=O)[C@H](Cc4ccccc4)N3C2=O)C[C@@H]2c3cccc4[nH]cc(c34)C[C@H]21` [Dihydroergotamine tartrate], the growth in experiment [1] turned out to be 0.0782 ± 0.0015; in experiment [3] (setting [12]), 0.116 ± 0.013; in experiment [3] (setting [13]), 0.123 ± 0.0052; in experiment [5] (setting [16]), 0.119 ± 0.018; in experiment [5] (setting [17]), 0.161 ± 0.014; in experiment [4] (setting [14]) it was 0.282 ± 0.043. The molecule also had a growth in experiment [4] (setting [15]) of 0.0688 ± 0.0007.

For the molecule `C[C@@H]1CC[C@H]2[C@@H](C)C(=O)O[C@@H]3O[C@@]4(C)CC[C@@H]1[C@]32OO4` [Artemisinin], the growth in experiment [1] was found to be 0.125 ± 0.01; in experiment [3] (setting [12]), 0.219 ± 0.025; in experiment [3] (setting [13]), 0.216 ± 0.042; in experiment [6] it was 0.33 ± 0.0069; in experiment [4] (setting [14]), 0.348 ± 0.0058; in experiment [4] (setting [15]) it was 0.135 ± 0.025.

On to `CCC1(C)CC(=O)NC(=O)C1` [Bemegride], for which the growth was 0.237 ± 0.0029 in experiment [1]; 0.299 ± 0.023 in experiment [2] (setting [7]); 0.253 ± 0.00095 in experiment [2] (setting [8]); 0.227 ± 0.039 in experiment [2] (setting [9]); 0.191 ± 0.0055 in experiment [2] (setting [10]); 0.135 ± 0.0098 in experiment [2] (setting [11]). Also, the growth in experiment [3] (setting [12]) was 0.318 ± 0.043; in experiment [3] (setting [13]), 0.46 ± 0.0049; in experiment [4] (setting [14]), 0.4 ± 0.019; in experiment [4] (setting [15]) it was 0.363 ± 0.02.
